For 26 compounds, growth results are on record in PubChem BioAssay (NCI).

The panel holds about 83,000 compounds, 20% with a hit somewhere; the sample as a whole holds those more often.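 Negative percent growth values reflect cell death: -40 means 40% of the cells present at the start died, and -100 means all died.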 Values without a mark were called inactive. Activity calls are given as the source filed them. The calls were made as follows: active = growth percent below 10; inactive = the rest.

Common to all, as to test: NCI-60 one-dose screen, 48 h (100 = growth as untreated, 0 = no growth, -100 = all killed)
Common to all, as to conditions: 10 µM unless noted

Assay [1] has as its system T-47D breast.
Assay [2] has as its system BT-549 breast.
Assay [3] concerns SW-620 colon.
In assay [4] the test system is MCF7 breast.
Assay [5] deals with HCT-116 colon.
Assay [6] relates to HCC-2998 colon.
Assay [7] has as its system KM12 colon.
The subject of assay [8] is MDA-MB-435 melanoma.

Turning to `COC(=O)Nc1ccc(-c2nc(-c3cccc(OC)c3)c(-c3ccnc(Br)c3)[nH]2)cc1`, the growth in assay [1] was 22.2%; in assay [2], 72.7%; in assay [3] it was 74.5%; in assay [4], 33.1%; in assay [5], 54.2%; in assay [6], 71.5%. For the same compound, the growth in assay [7] was 48%.

With `CC(=O)Oc1ccccc1C(=O)N=C1[Se]CCCN1C(=O)c1ccccc1OC(C)=O`, the growth was 85.2% in assay [1]; -97.2% (active) in assay [2]; -18.9% (active) in assay [8]; 15.7% in assay [4]; -8.29% (active) in assay [5]; 104% in assay [6]. Besides, in assay [7], the growth is 30.5%.

With `NCCCNc1nc2ccccc2c2c(=O)c3cc(F)cc(F)c3sc12`, the growth in assay [1] is 92.7%; in assay [2] it was 93.4%; in assay [8] it was -91.2% (active); in assay [4] it was 75.5%; in assay [5] it was 53.2%; in assay [6], 75.3%. For the same compound, the growth in assay [7] is 79.1%.

`Cc1ccc2sc3c(NCCN)nc4ccccc4c3c(=O)c2c1`: the growth in assay [1] is 65.6%; in assay [2] it was 88.1%; in assay [8], 46.2%; in assay [4] it was 47.9%; in assay [5], 7.89% (active); in assay [6] it was -33% (active). The growth in assay [7] is 14.1%.

Regarding `CCCCOc1nc2c(C)cccc2cc1-c1cc(-c2ccc(Cl)cc2)nc(-c2ccc(Cl)cc2)c1`, the growth in assay [1] was 99%; in assay [2], 101%; in assay [8], 102%; in assay [4], 96.9%; in assay [5], 99.5%; in assay [6], 108%. In addition, the growth in assay [7] is 97.7%.

Regarding `COc1cc(-c2nc3sccn3c2-c2ccnc(NCCCNS(=O)(=O)c3ccc(F)cc3)n2)ccc1F`, the growth in assay [1] was 15.5%; in assay [2] it was 42.8%; in assay [8] it was 65.8%; in assay [4], 76.1%; in assay [5], 58.1%; in assay [6] it was 95.5%. For the same compound, the growth in assay [7] is 74.2%.

Consider `C=CCNc1ccc2c3c(cccc13)C(=O)N(N1C(=O)c3cccc4cccc(c34)C1=O)C2=O`, for which the growth in assay [1] was 96.5%; in assay [2], 105%; in assay [8], 101%; in assay [4] it was 87.4%; in assay [5] it was 99.6%; in assay [7] it was 105%.

For the compound `S=c1nc(-c2ccccc2)oc(=NC2CCCCC2)n1C1CCCCC1`, the growth in assay [1] was 35.4%; in assay [2], 82.4%; in assay [8], 67.9%; in assay [4] it was 12.7%; in assay [5] it was 18.5%; in assay [6] it was 73.7%. Besides, the growth in assay [7] was 10.7%.

For `COc1cccc(-c2nc(-c3ccc(NC(=O)c4ccccc4)cc3)[nH]c2-c2ccnc(Br)c2)c1`, the growth in assay [1] is 14.7%; in assay [2], 47.1%; in assay [3], 30.8%; in assay [4], 14.7%; in assay [5] it was 30.7%; in assay [6], 31.1%. In addition, in assay [7], the growth is 20%.

As for `CN1C(=C2C(=O)OC(C)(C)OC2=O)CCC1C(=O)NCc1ccc(Cl)cc1Cl` (stereo not given), the growth was 97.4% in assay [1]; 107% in assay [2]; 109% in assay [8]; 98.3% in assay [4]; 88.3% in assay [5]; 96.5% in assay [6]. In addition, the growth in assay [7] was 98.5%.

For the compound `CCCCn1c(-c2ccc(-c3nc(-c4ccc(Cl)cc4)no3)cc2)nc(-c2ccccc2)c1-c1ccccc1`, the growth in assay [1] is 76.3%; in assay [2], 101%; in assay [3] it was 88.8%; in assay [4], 79%; in assay [5] it was 75.4%; in assay [6] it was 105%. Also, the growth in assay [7] was 95.2%.

For `COc1ccc([C@H]2c3cc(OC)c(OC)cc3C=C(C=O)C2CO)cc1OC` (stereo not given in full), the growth is 45.2% in assay [1]; 58.6% in assay [2]; -24% (active) in assay [8]; 18.5% in assay [4]; 23.8% in assay [5]; 58.4% in assay [6]. In assay [7], the growth was 21%.

For the compound `c1ccc(-c2nc3nonc3nc2-c2ccccc2)cc1`, the growth in assay [1] is 61.6%; in assay [2] it was 56.2%; in assay [8] it was 43.1%; in assay [4], 60.9%; in assay [5], 62.5%; in assay [6] it was 95.4%. Moreover, in assay [7], the growth is 74.4%.

For the compound `O=C(Nc1ccc(Br)cc1F)c1cc(Br)ccc1O`, the growth in assay [1] is -5.16% (active); in assay [2] it was -6.02% (active); in assay [8] it was 3.11% (active); in assay [4] it was 6% (active); in assay [5] it was 5.39% (active); in assay [7], 3.17% (active).

In the case of `CCc1cccc2c1S/C(=C/c1ccc(OC)cc1)C2=O`, the growth in assay [1] is 53.9%; in assay [2], 55.5%; in assay [3], 30%; in assay [4], 22.3%; in assay [5] it was 34.3%; in assay [6] it was 77.7%. Also, in assay [7], the growth is 28.6%.

With `CC(C)c1cc(C(C)C)c(S(=O)(=O)Oc2ccc(NC(=O)c3ccc(Cl)cc3)cc2)c(C(C)C)c1`, the growth in assay [1] was 7.98% (active); in assay [2] it was 20.4%; in assay [8] it was 41.4%; in assay [4], 16.3%; in assay [5] it was 8.78% (active); in assay [6], 26.3%. Also, the growth in assay [7] was 18.4%.

With `Cc1ccc(-c2nc(N3CCN(CC(=O)Nc4ccc(Cl)c(C(F)(F)F)c4)CC3)c3ccccc3n2)cc1`, the growth in assay [1] was 74.7%; in assay [2], 94.2%; in assay [8], 94.6%; in assay [4], 74.7%; in assay [5], 79.2%; in assay [6], 112%. For the same compound, in assay [7], the growth was 94.2%.

Consider `CCCCn1c(=O)c(-c2cc(-c3ccc(Cl)cc3)nc(-c3ccc(Cl)cc3)c2)cc2cc(Cl)ccc21`, for which the growth is 103% in assay [1]; 106% in assay [2]; 103% in assay [8]; 98.4% in assay [4]; 106% in assay [5]; 102% in assay [6]. Moreover, the growth in assay [7] is 102%.

On to `COc1ccc(-c2conc2-c2ccccc2)cc1`, for which the growth in assay [1] was 52.8%; in assay [2] it was 29.6%; in assay [8] it was -45.4% (active); in assay [4], 16%; in assay [5], 12.3%; in assay [6], 19.5%. The growth in assay [7] was 9.21% (active).

With `O=c1c2cccc(F)c2sc2c(NCCCNCCO)nc3ccccc3c12`, the growth was 51.8% in assay [1]; 72.6% in assay [2]; 6.93% (active) in assay [8]; 20.2% in assay [4]; 0.842% (active) in assay [5]; -51.7% (active) in assay [6]. For the same compound, the growth in assay [7] is 9.05% (active).

As for `NCCCNc1nc2ccccc2c2c(=O)c3cccc(F)c3sc12`, the growth was 60.3% in assay [1]; 91.2% in assay [2]; 16.5% in assay [8]; 19.9% in assay [4]; -72.5% (active) in assay [5]; -46% (active) in assay [6]. Also, the growth in assay [7] is 4% (active).

`COc1ccc(C(=O)n2nc(-c3ccccc3)nc2N)cc1OC`: the growth was 56.4% in assay [1]; 94.6% in assay [2]; 109% in assay [8]; 44.3% in assay [4]; 98.2% in assay [5]; 97.9% in assay [6]. Also, the growth in assay [7] is 85.8%.

Regarding `Cc1ccc(-c2nc(N3CCN(C(=O)c4ccc(OC(F)(F)F)cc4)CC3)c3ccccc3n2)cc1`, the growth in assay [1] was 61.7%; in assay [2], 91.9%; in assay [8], 92.5%; in assay [4], 92.9%; in assay [5], 85.3%; in assay [6], 97.1%. Also, the growth in assay [7] is 93%.

With `CCC(C)(c1cc(C(C)(C)C)c(O)c(C(C)(C)C)c1)c1cc(C(C)(C)C)c(O)c(C(C)(C)C)c1`, the growth was 84.2% in assay [1]; 104% in assay [2]; 105% in assay [8]; 92.5% in assay [4]; 99.2% in assay [5]; 110% in assay [6]. Further, the growth in assay [7] is 100%.

Take `CCCCCCn1c(-c2ccc(C(=O)O/N=C(\N)c3ccc(OC)cc3)cc2)nc(-c2ccccc2)c1-c1ccccc1`: the growth is -30.4% (active) in assay [1]; -2.06% (active) in assay [2]; -1.32% (active) in assay [3]; -39.3% (active) in assay [4]; -56.1% (active) in assay [5]; 3.48% (active) in assay [6]. The growth in assay [7] is 15.7%.

Turning to `COc1ccc(NC2=C(Br)C(=O)C(C)=C(C)C2=O)cc1`, the growth in assay [1] is -33.9% (active); in assay [2], 101%; in assay [3] it was 98.9%; in assay [4] it was 63.5%; in assay [5] it was 14.1%; in assay [6], 99.6%. Besides, in assay [7], the growth was 94.8%.
